Experiment in all cases: NCI-60 one-dose screen, 48 h (100 = growth as untreated, 0 = no growth, -100 = all killed)
The test system of one test is SK-MEL-2 melanoma. The conditions noted are these: 10 µM unless noted.
In a further test the test system is EKVX NSCLC. Conditions: 10 µM unless noted.
A further test concerns SN12C renal. The conditions noted are these: 10 µM unless noted.
A further test relates to UO-31 renal. The conditions noted are these: 10 µM unless noted.
A further test relates to ACHN renal. Conditions: 10 µM unless noted.
In the next test the test system is CAKI-1 renal. The conditions noted are these: 10 µM unless noted.
The test system of the next test is A498 renal. The conditions noted are these: 10 µM.
Another test concerns HL-60(TB) leukemia. Conditions: 10 µM unless noted.
The subject of the next test is CCRF-CEM leukemia. The conditions noted are these: 10 µM unless noted.
Another test relates to MOLT-4 leukemia. Conditions: 10 µM unless noted.
Another test deals with SR leukemia. Conditions: 10 µM unless noted.
Another test deals with OVCAR-8 ovarian. The conditions noted are these: 10 µM unless noted.
In a further test the test system is OVCAR-5 ovarian. The conditions noted are these: 10 µM unless noted.
A further test relates to OVCAR-4 ovarian. The conditions noted are these: 10 µM unless noted.
In another test the test system is SK-OV-3 ovarian. Conditions: 10 µM unless noted.
The subject of another test is IGROV1 ovarian. The conditions noted are these: 10 µM unless noted.
The test system of another test is OVCAR-3 ovarian. The conditions noted are these: 10 µM unless noted.
The next test has as its system HS 578T breast. The conditions noted are these: 10 µM unless noted.
The test system of a further test is TK-10 renal. Conditions: 10 µM unless noted.
The subject of the next test is RPMI-8226 leukemia. Conditions: 10 µM unless noted.

About 83,000 compounds went through this panel and 20% of them were active in at least one assay; those are over-represented in the sample as a whole.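 Values shown are percent growth following 48 h exposure of cells in 96-well plates to a single concentration of compound; below 10 was considered active.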 A number with no mark means an inactive call. Calls of active or inactive are those of the source.

As to `O=C1NC(=O)C(=Cc2cn(CCCCCCn3c4ccccc4c(=O)c4ccccc43)c3ccccc23)C(=O)N1`, the growth was 94% in the test on SK-MEL-2 melanoma; 89.8% with EKVX NSCLC; 91.1% in the test with SN12C renal; 63.9% in the test on UO-31 renal; 101% in the test with ACHN renal; 97.6% with CAKI-1 renal. The growth with A498 renal is -49.3% (active); with HL-60(TB) leukemia, 78.7%; in the test on CCRF-CEM leukemia, 80.6%; in the test with MOLT-4 leukemia, 63.2%; in the test on SR leukemia, 93.5%; with OVCAR-8 ovarian it was 91.8%. Also, the growth with OVCAR-5 ovarian was 22.6%; with OVCAR-4 ovarian it was 85.8%; in the test with SK-OV-3 ovarian it was 77.5%; with IGROV1 ovarian, 79.2%; in the test on OVCAR-3 ovarian, 99.2%; with HS 578T breast, 103%.
As for `CCCC[C@H](NC(=O)[C@H]1CCCN1C)C(=O)N(C)[C@H](C[C@@H](OC(C)=O)c1nc(C(=O)N[C@@H](Cc2ccccc2)C[C@H](C)C(=O)OCC)cs1)C(C)C`, the growth was 52% with SK-MEL-2 melanoma; 41.3% in the test on EKVX NSCLC; 23.6% with SN12C renal; 40.2% with UO-31 renal; 16.4% with TK-10 renal; 17.5% in the test on ACHN renal. The growth in the test with HL-60(TB) leukemia is -28.7% (active); with CCRF-CEM leukemia it was 11.1%; with MOLT-4 leukemia, 14.5%; in the test with SR leukemia, 6.28% (active); in the test on RPMI-8226 leukemia, 16.6%; in the test with OVCAR-8 ovarian, 20%. Moreover, the growth is 32.7% with OVCAR-5 ovarian; 66.5% in the test with OVCAR-4 ovarian; 17.2% with SK-OV-3 ovarian; 29.7% in the test on IGROV1 ovarian; 8.32% (active) in the test with OVCAR-3 ovarian; 12.6% in the test on HS 578T breast.
As for `COP(=O)(OC)C(O)c1ccc(Cl)cc1` (stereo not given), the growth is 109% with SK-MEL-2 melanoma; 98.4% in the test on EKVX NSCLC; 108% in the test with SN12C renal; 83.3% in the test with UO-31 renal; 96.5% in the test on TK-10 renal; 98.5% in the test on A498 renal. In addition, the growth was 112% with CCRF-CEM leukemia; 119% in the test on MOLT-4 leukemia; 96.1% with SR leukemia; 104% in the test on RPMI-8226 leukemia; 108% in the test with OVCAR-8 ovarian; 112% in the test with OVCAR-5 ovarian. Further, the growth in the test with OVCAR-4 ovarian was 104%; with SK-OV-3 ovarian it was 111%; in the test on IGROV1 ovarian it was 103%; in the test with OVCAR-3 ovarian it was 94.7%; in the test on HS 578T breast, 94.1%.
For the compound `C=COC(=O)CCN1CC1`, the growth with SK-MEL-2 melanoma was 115%; in the test on EKVX NSCLC it was 103%; with SN12C renal it was 102%; in the test on UO-31 renal, 90.6%; in the test on TK-10 renal, 110%; with A498 renal, 77.4%. Further, the growth in the test on HL-60(TB) leukemia was 92.3%; with CCRF-CEM leukemia it was 105%; in the test with MOLT-4 leukemia, 98.2%; with SR leukemia, 100%; in the test with RPMI-8226 leukemia, 104%; with OVCAR-8 ovarian, 104%. Further, the growth in the test with OVCAR-5 ovarian was 110%; in the test on OVCAR-4 ovarian it was 107%; in the test on SK-OV-3 ovarian, 101%; in the test on IGROV1 ovarian, 108%; in the test on OVCAR-3 ovarian, 112%; with HS 578T breast it was 104%.
Consider `CC[C@H](C)[C@H](NC(=O)N[C@@H](C)c1ccccc1)C(=O)N(C)[C@H](C[C@@H](OC(C)=O)c1nc(C(=O)N[C@@H](Cc2ccccc2)C[C@H](C)C(=O)OC)cs1)C(C)C`, for which the growth with SK-MEL-2 melanoma was -14.9% (active); with EKVX NSCLC, 36.7%; in the test on SN12C renal it was 39.9%; in the test on UO-31 renal, 28.5%; in the test with ACHN renal, 21.5%; in the test on HL-60(TB) leukemia, -16.9% (active). Moreover, the growth in the test on CCRF-CEM leukemia was 10.7%; with MOLT-4 leukemia, 21.7%; with SR leukemia, 3.11% (active); in the test on RPMI-8226 leukemia, 16.1%; in the test on OVCAR-8 ovarian, 11.6%; in the test with OVCAR-5 ovarian it was 17.8%. In addition, the growth in the test on OVCAR-4 ovarian is 37.1%; in the test on SK-OV-3 ovarian, 36.1%; in the test on IGROV1 ovarian, 24.1%; with OVCAR-3 ovarian it was -36.6% (active).
In the case of `Clc1cccc(Cl)c1Cl`, the growth in the test on SK-MEL-2 melanoma was 74.5%; with EKVX NSCLC it was 95.7%; with SN12C renal it was 120%; in the test on UO-31 renal, 85.3%; with TK-10 renal, 86.8%; with A498 renal, 107%. Besides, the growth was 99.6% in the test with HL-60(TB) leukemia; 96.4% in the test on CCRF-CEM leukemia; 104% with MOLT-4 leukemia; 92.7% with SR leukemia; 110% with RPMI-8226 leukemia; 112% with OVCAR-8 ovarian. The growth in the test with OVCAR-5 ovarian was 97.8%; in the test with OVCAR-4 ovarian, 106%; in the test on SK-OV-3 ovarian, 104%; in the test with IGROV1 ovarian, 104%; in the test on OVCAR-3 ovarian, 94.2%; in the test with HS 578T breast, 102%.
Turning to `O=P1(NCCCl)OCCCN1CCCl` (stereo not given), the growth was 99.6% with SK-MEL-2 melanoma; 105% in the test with EKVX NSCLC; 101% in the test with SN12C renal; 97.7% in the test on TK-10 renal; 98.8% in the test on ACHN renal; 99% in the test with CAKI-1 renal. The growth is 108% with A498 renal; 100% in the test with HL-60(TB) leukemia; 99.1% in the test with CCRF-CEM leukemia; 101% with MOLT-4 leukemia; 91.2% with SR leukemia; 105% in the test on RPMI-8226 leukemia. Besides, the growth in the test with OVCAR-8 ovarian was 114%; in the test on OVCAR-5 ovarian it was 106%; in the test with OVCAR-4 ovarian, 112%; in the test with SK-OV-3 ovarian it was 100%; in the test with IGROV1 ovarian, 111%; in the test on OVCAR-3 ovarian, 107%. Besides, the growth with HS 578T breast was 92.7%.
For `Oc1ccc2c3c1OC1[C@@H](O)CC[C@@]4(O)[C@@H](C2)N(CC2CCC2)CC[C@]314` (stereo not given in full), the growth is 118% with SK-MEL-2 melanoma; 99.7% in the test on EKVX NSCLC; 103% in the test with SN12C renal; 83.2% in the test on UO-31 renal; 106% in the test with TK-10 renal; 94% with CAKI-1 renal. Further, the growth in the test on A498 renal was 94.7%; with HL-60(TB) leukemia it was 102%; in the test with CCRF-CEM leukemia, 97.5%; in the test with MOLT-4 leukemia, 97.7%; in the test on SR leukemia, 99.5%; with RPMI-8226 leukemia it was 103%. The growth in the test on OVCAR-8 ovarian is 104%; with OVCAR-4 ovarian, 98.2%; in the test with SK-OV-3 ovarian, 109%; in the test on OVCAR-3 ovarian, 116%.

The values are drawn from PubChem BioAssay (NCI).
